# Several values for one entry are separate records, joined by “and”; a condition that tells them apart may be missing. Identical values can stand only once. Like-named read-outs stand apart in the source and are kept apart here.
# How the values were obtained:
# [1] = tested on: ROCK1; conditions: n = 1
# [2] = tested on: ROCK2; conditions: n = 1
# [3] = tested on: ROS1; conditions: n = 1
# [4] = tested on: RPS6KA4(Kin.Dom.1-N-terminal); conditions: n = 1
# [5] = tested on: RPS6KA4(Kin.Dom.2-C-terminal); conditions: concentration: 1 μM, replicates: in singlicate; n = 1
# [6] = tested on: RPS6KA5(Kin.Dom.1-N-terminal); conditions: n = 1
# [7] = tested on: RPS6KA5(Kin.Dom.2-C-terminal); conditions: n = 1
# [8] = tested on: T1, RSK1(Kin.Dom.1-N-terminal); conditions: n = 1
# T1 construct: gene RPS6KA1
# [9] = tested on: T2, RSK1(Kin.Dom.2-C-terminal); conditions: n = 1
# T2 construct: gene RPS6KA1
# [10] = tested on: T3, RSK2(Kin.Dom.1-N-terminal); conditions: n = 1
# T3 construct: gene RPS6KA3
# [11] = tested on: T4, RSK2(Kin.Dom.2-C-terminal); conditions: n = 1
# T4 construct: gene RPS6KA3
# [12] = tested on: T5, RSK3(Kin.Dom.1-N-terminal); conditions: n = 1
# T5 construct: gene RPS6KA2
# [13] = tested on: T6, RSK3(Kin.Dom.2-C-terminal); conditions: n = 1
# T6 construct: gene RPS6KA2
# [14] = tested on: T7, RSK4(Kin.Dom.1-N-terminal); conditions: concentration: 1 μM, replicates: in singlicate; n = 1
# T7 construct: gene RPS6KA6
# [15] = tested on: T8, RSK4(Kin.Dom.2-C-terminal); conditions: n = 1
# T8 construct: gene RPS6KA6
# [16] = tested on: S6K1; conditions: n = 1
# [17] = tested on: SBK1; conditions: n = 1
# [18] = tested on: SGK2; conditions: concentration: 1 μM, replicates: in singlicate; n = 1
# [19] = tested on: SGK3; conditions: n = 1
# [20] = tested on: SGK; conditions: concentration: 1 μM, replicates: in singlicate; n = 1
# [21] = concentration: 1 μM, replicates: in singlicate
# [22] = concentration: 1 μM,replicates: in singlicate, 1 µM
# 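Further: KINOMEscan kinase panel screen.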
smiles,measurement,setting,value
COC(=O)c1c(-c2ccccc2)c2cc(C(=O)O)ccc2c(=O)n1Cc1ccccc1,%Inh,[1]; [21],10%
same,%Inh,[2]; [21],0%
same,%Inh,[3]; [21],0%
same,%Inh,[4]; [21],0%
same,%Inh,[5],6%
same,%Inh,[6]; [21],11%
same,%Inh,[7]; [21],0%
same,%Inh,[8]; [21],0%
same,%Inh,[9]; [21],18%
same,%Inh,[10]; [21],0%
same,%Inh,[11]; [21],0%
same,%Inh,[12]; [21],0%
same,%Inh,[13]; [21],0%
same,%Inh,[14],0%
same,%Inh,[15]; [21],5%
same,%Inh,[16]; [21],0%
same,%Inh,[17]; [21],0%
same,%Inh,[18],25%
same,%Inh,[19]; [21],5%
same,%Inh,[20],23%
O=S(=O)(c1ccc(-c2ccnc3[nH]ccc23)cc1)N1CCCC1 [GSK846226],%Inh,[1]; [21],81%
same,%Inh,[2]; [21],82%
same,%Inh,[3]; [21],12%
same,%Inh,[4]; [21],5%
same,%Inh,[5],56%
same,%Inh,[6]; [21],8%
same,%Inh,[7]; [21],76%
same,%Inh,[8]; [21],8%
same,%Inh,[9]; [21],54%
same,%Inh,[10]; [21],18%
same,%Inh,[11]; [21],0%
same,%Inh,[12]; [21],0%
same,%Inh,[13]; [21],38%
same,%Inh,[14],0%
same,%Inh,[15]; [21],35%
same,%Inh,[16]; [21],5%
same,%Inh,[17]; [21],4%
same,%Inh,[18],0%
same,%Inh,[19]; [21],0%
same,%Inh,[20],0%
COC(=O)c1c(-c2ccccc2)c2cc(OC)ccc2c(=O)n1Cc1ccccc1,%Inh,[1]; [21],0%
same,%Inh,[2]; [21],0%
same,%Inh,[3]; [21],0%
same,%Inh,[4]; [21],0%
same,%Inh,[5],4%
same,%Inh,[6]; [21],15%
same,%Inh,[7]; [21],0%
same,%Inh,[8]; [21],11%
same,%Inh,[9]; [21],18%
same,%Inh,[10]; [21],0%
same,%Inh,[11]; [21],41%
same,%Inh,[12]; [21],8%
same,%Inh,[13]; [21],21%
same,%Inh,[14],0%
same,%Inh,[15]; [21],27%
same,%Inh,[16]; [21],8%
same,%Inh,[17]; [21],2%
same,%Inh,[18],0%
same,%Inh,[19]; [21],16%
same,%Inh,[20],0%
Cl.NC(=O)c1cccc(Nc2nccc(Nc3ccc(Oc4cccc(Cl)c4)c(Cl)c3)n2)c1 [GW659008],%Inh,[1]; [21],0%
same,%Inh,[2]; [21],0%
same,%Inh,[3]; [21],0%
same,%Inh,[4]; [21],0%
same,%Inh,[5],0%
same,%Inh,[6]; [21],5%
same,%Inh,[7]; [21],11%
same,%Inh,[8]; [21],0%
same,%Inh,[9]; [21],0%
same,%Inh,[10]; [21],8%
same,%Inh,[11]; [21],16%
same,%Inh,[12]; [21],0%
same,%Inh,[13]; [21],18%
same,%Inh,[14],0%
same,%Inh,[15]; [21],19%
same,%Inh,[16]; [21],0%
same,%Inh,[17]; [21],0%
same,%Inh,[18],0%
same,%Inh,[19]; [21],0%
same,%Inh,[20],0%
COc1cccc(NC(=O)NC2CCN(c3ccnc(Nc4ccc(F)cc4)n3)C2)c1 (stereo not shown) [GSK1379721],%Inh,[1]; [21],0%
same,%Inh,[2]; [21],5%
same,%Inh,[3]; [21],0%
same,%Inh,[4]; [21],0%
same,%Inh,[5],0%
same,%Inh,[6]; [21],0%
same,%Inh,[7]; [21],12%
same,%Inh,[8]; [21],15%
same,%Inh,[9]; [21],25%
same,%Inh,[10]; [21],4%
same,%Inh,[11]; [21],30%
same,%Inh,[12]; [21],5%
same,%Inh,[13]; [21],2%
same,%Inh,[14],0%
same,%Inh,[15]; [21],0%
same,%Inh,[16]; [21],0%
same,%Inh,[17]; [21],2%
same,%Inh,[18],0%
same,%Inh,[19]; [21],0%
same,%Inh,[20],5%
Cc1ccc(NC(=O)Nc2cccc(Cl)c2)cc1-c1ccc(C(=O)Nc2ccncc2)cc1 [GSK1398468],%Inh,[1]; [21],0%
same,%Inh,[2]; [21],13%
same,%Inh,[3]; [21],0%
same,%Inh,[4]; [21],24%
same,%Inh,[5],0%
same,%Inh,[6]; [21],10%
same,%Inh,[7]; [21],39%
same,%Inh,[8]; [21],23%
same,%Inh,[9]; [21],0%
same,%Inh,[10]; [21],0%
same,%Inh,[11]; [21],0%
same,%Inh,[12]; [21],5%
same,%Inh,[13]; [21],1%
same,%Inh,[14],0%
same,%Inh,[15]; [21],16%
same,%Inh,[16]; [21],0%
same,%Inh,[17]; [21],26%
same,%Inh,[18],0%
same,%Inh,[19]; [21],22%
same,%Inh,[20],0%
CC(=O)Nc1nc2cnc(Nc3cc(NC(=O)c4cccc(CCC#N)c4)ccc3C)nc2s1,%Inh,[1]; [21],14%
same,%Inh,[2]; [21],15%
same,%Inh,[3]; [21],0%
same,%Inh,[4]; [21],0%
same,%Inh,[5],0%
same,%Inh,[6]; [21],15%
same,%Inh,[7]; [21],2%
same,%Inh,[8]; [21],0%
same,%Inh,[9]; [21],0%
same,%Inh,[10]; [21],5%
same,%Inh,[11]; [21],6%
same,%Inh,[12]; [21],0%
same,%Inh,[13]; [21],1%
same,%Inh,[14],24%
same,%Inh,[15]; [21],0%
same,%Inh,[16]; [21],3%
same,%Inh,[17]; [21],0%
same,%Inh,[18],0%
same,%Inh,[19]; [21],7%
same,%Inh,[20],0%
CSc1nn2c(=O)cc(N3CCOCC3)nc2n1Cc1cccc(C(F)(F)F)c1C [GSK2363608],%Inh,[1]; [22],98.3% and 17%
same,%Inh,[2]; [22],98.9% and 0%
same,%Inh,[3]; [22],14% and 0%
same,%Inh,[4]; [22],28% and 0%
same,%Inh,[5],0%
same,%Inh,[6]; [22],12% and 0%
same,%Inh,[7]; [22],19% and 9%
same,%Inh,[8]; [22],20% and 10%
same,%Inh,[9]; [22],1% and 0%
same,%Inh,[10]; [22],9% and 2%
same,%Inh,[11]; [22],0% and 5%
same,%Inh,[12]; [22],0% and 16%
same,%Inh,[13]; [22],10% and 0%
same,%Inh,[14],0%
same,%Inh,[15]; [22],3% and 0%
same,%Inh,[16]; [22],3% and 10%
same,%Inh,[17]; [22],1% and 2%
same,%Inh,[18],0%
same,%Inh,[19]; [22],6% and 4%
same,%Inh,[20],0%
COc1ccc2nc(-c3cccc(C)n3)nc(Nc3ccncc3)c2c1 [GSK204919],%Inh,[1]; [21],13%
same,%Inh,[2]; [21],5%
same,%Inh,[3]; [21],4%
same,%Inh,[4]; [21],12%
same,%Inh,[5],0%
same,%Inh,[6]; [21],25%
same,%Inh,[7]; [21],0%
same,%Inh,[8]; [21],2%
same,%Inh,[9]; [21],7%
same,%Inh,[10]; [21],0%
same,%Inh,[11]; [21],19%
same,%Inh,[12]; [21],19%
same,%Inh,[13]; [21],0%
same,%Inh,[14],0%
same,%Inh,[15]; [21],26%
same,%Inh,[16]; [21],1%
same,%Inh,[17]; [21],21%
same,%Inh,[18],0%
same,%Inh,[19]; [21],0%
same,%Inh,[20],0%
CS(=O)(=O)c1ccc(-c2nc3n(c2-c2ccncc2)CCC3)cc1 [SKF-105942],%Inh,[1]; [21],0%
same,%Inh,[2]; [21],0%
same,%Inh,[3]; [21],2%
same,%Inh,[4]; [21],1%
same,%Inh,[5],0%
same,%Inh,[6]; [21],0%
same,%Inh,[7]; [21],0%
same,%Inh,[8]; [21],27%
same,%Inh,[9]; [21],0%
same,%Inh,[10]; [21],4%
same,%Inh,[11]; [21],5%
same,%Inh,[12]; [21],15%
same,%Inh,[13]; [21],0%
same,%Inh,[14],0%
same,%Inh,[15]; [21],9%
same,%Inh,[16]; [21],17%
same,%Inh,[17]; [21],5%
same,%Inh,[18],0%
same,%Inh,[19]; [21],10%
same,%Inh,[20],0%
Cl.c1ccc(-c2n[nH]cc2-c2ccnc(-c3ccc(CN4CCOCC4)cc3)c2)nc1 [GW776245],%Inh,[1]; [21],0%
same,%Inh,[2]; [21],0%
same,%Inh,[3]; [21],0%
same,%Inh,[4]; [21],0%
same,%Inh,[5],0%
same,%Inh,[6]; [21],0%
same,%Inh,[7]; [21],44%
same,%Inh,[8]; [21],0%
same,%Inh,[9]; [21],17%
same,%Inh,[10]; [21],34%
same,%Inh,[11]; [21],22%
same,%Inh,[12]; [21],0%
same,%Inh,[13]; [21],0%
same,%Inh,[14],13%
same,%Inh,[15]; [21],49%
same,%Inh,[16]; [21],0%
same,%Inh,[17]; [21],0%
same,%Inh,[18],0%
same,%Inh,[19]; [21],0%
same,%Inh,[20],0%

# — article PMC5540273 (PLoS ONE, 2017)
